Among the test systems are EKVX NSCLC; SN12C renal; UO-31 renal; TK-10 renal; ACHN renal; CAKI-1 renal; A498 renal; CCRF-CEM leukemia; MOLT-4 leukemia; SR leukemia; RPMI-8226 leukemia; OVCAR-8 ovarian; OVCAR-5 ovarian; OVCAR-4 ovarian; SK-OV-3 ovarian; IGROV1 ovarian; OVCAR-3 ovarian; NCI/ADR-RES ovarian.
Holding throughout (assay): NCI-60 one-dose screen, 48 h (100 = growth as untreated, 0 = no growth, -100 = all killed)
What all share (conditions): 10 µM unless noted

Compounds without any hit were thinned out: in the full panel of roughly 83,000, 20% have a hit.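 The test compound was applied at a single concentration to cells in 96-well plates for 48 hours, and percent growth was recorded.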 Values without a mark were called inactive. Calls of active or inactive are those of the source. How the source made its calls: active means growth percent below 10; inactive means the rest.

For `c1cn2cc(-c3ccc4cn[nH]c4c3)nc(Nc3ccc(N4CCOCC4)cc3)c2n1`, the growth is 83.9% in the assay with EKVX NSCLC; 41.3% in the assay on SN12C renal; 65.1% in the assay with UO-31 renal; 76.1% in the assay with TK-10 renal; 39% in the assay on ACHN renal; 39.4% with CAKI-1 renal. Further, the growth is 68.7% in the assay on A498 renal; 66.9% in the assay with CCRF-CEM leukemia; 61.8% in the assay with MOLT-4 leukemia; 50% with SR leukemia; 63.4% in the assay with RPMI-8226 leukemia; 20% with OVCAR-8 ovarian. In addition, the growth in the assay with OVCAR-5 ovarian was 64.2%; in the assay on OVCAR-4 ovarian it was 3.99% (active); with SK-OV-3 ovarian, 21%; in the assay with IGROV1 ovarian it was 58.7%; with OVCAR-3 ovarian, 71.9%; in the assay on NCI/ADR-RES ovarian, 39.2%.

As for `Cc1cc(-c2cc(OC(=O)c3ccccc3)ccc2Cl)cc2nnc(Nc3ccc(OCCN4CCCC4)cc3)nc12`, the growth in the assay with EKVX NSCLC is 92.3%; in the assay on SN12C renal it was 66.3%; in the assay on UO-31 renal, 73.9%; with TK-10 renal, 89.7%; in the assay with ACHN renal, 74.2%; in the assay with CAKI-1 renal, 86.3%. In addition, the growth with A498 renal was 94.3%; in the assay on CCRF-CEM leukemia it was 3.09% (active); in the assay on MOLT-4 leukemia it was 73.1%; in the assay with SR leukemia, 0.433% (active); in the assay with RPMI-8226 leukemia it was 74.4%; in the assay with OVCAR-8 ovarian, 68.6%. For the same molecule, the growth with OVCAR-5 ovarian was 81%; with OVCAR-4 ovarian, -40.5% (active); in the assay with SK-OV-3 ovarian it was 52.6%; with IGROV1 ovarian, 69.4%; with OVCAR-3 ovarian, 86.3%; with NCI/ADR-RES ovarian, 110%.

With `N#CC[C@H](C1CCCC1)n1cc(-c2ncnc3[nH]ccc23)cn1`, the growth in the assay on EKVX NSCLC is 82.7%; in the assay on SN12C renal, 66.3%; in the assay on UO-31 renal it was 26.8%; in the assay on TK-10 renal it was 41.5%; in the assay on ACHN renal, 52.1%; in the assay with CAKI-1 renal, 34.9%. Besides, the growth in the assay with A498 renal is 64%; in the assay on CCRF-CEM leukemia it was 58.5%; in the assay with MOLT-4 leukemia, 56.1%; in the assay on SR leukemia, 2.14% (active); in the assay with RPMI-8226 leukemia, 81.2%; in the assay on OVCAR-8 ovarian it was 64.4%. Further, the growth with OVCAR-5 ovarian is 50.1%; in the assay on OVCAR-4 ovarian it was 81.5%; in the assay on SK-OV-3 ovarian it was 38.4%; in the assay with IGROV1 ovarian, 38%; in the assay with OVCAR-3 ovarian it was 83%; in the assay with NCI/ADR-RES ovarian, 87.9%.

In the case of `Cn1cc(-c2cnn3c(N)c(Br)c([C@@H]4CCCNC4)nc23)cn1`, the growth was 58.7% in the assay with EKVX NSCLC; 37.6% in the assay with SN12C renal; 28% in the assay with UO-31 renal; 33.4% with TK-10 renal; 19.8% in the assay with ACHN renal; 17.3% in the assay on CAKI-1 renal. For the same molecule, the growth was -8.93% (active) in the assay with A498 renal; 19.9% with CCRF-CEM leukemia; 7.79% (active) with MOLT-4 leukemia; 4.1% (active) in the assay with SR leukemia; 24.3% in the assay on RPMI-8226 leukemia; 50.8% in the assay with OVCAR-8 ovarian. Also, the growth is 56.9% in the assay with OVCAR-5 ovarian; 61.2% in the assay on OVCAR-4 ovarian; 38.1% in the assay with SK-OV-3 ovarian; 36.9% in the assay with IGROV1 ovarian; 59.8% in the assay with OVCAR-3 ovarian; 51.5% in the assay on NCI/ADR-RES ovarian.

`COc1cc(OC)c(/C=C/S(=O)(=O)Cc2ccc(OC)c(NCC(=O)O)c2)c(OC)c1`: the growth with EKVX NSCLC was 27.3%; with SN12C renal, 34%; in the assay on UO-31 renal, 36.3%; in the assay with TK-10 renal, 49.7%; in the assay on ACHN renal, 30.2%; with CAKI-1 renal, 18.2%. The growth is -4.03% (active) in the assay with A498 renal; 16.2% in the assay with CCRF-CEM leukemia; 14.5% in the assay on MOLT-4 leukemia; 10.7% in the assay with SR leukemia; 25.6% in the assay on RPMI-8226 leukemia; 15.4% in the assay on OVCAR-8 ovarian. The growth in the assay with OVCAR-5 ovarian was 49.1%; in the assay on OVCAR-4 ovarian, 60.1%; with SK-OV-3 ovarian, 15.8%; with IGROV1 ovarian, 22.6%; in the assay on OVCAR-3 ovarian it was 35.9%; in the assay with NCI/ADR-RES ovarian, 9.1% (active).

Turning to `C#Cc1cccc(Nc2ncnc3cc(OC)c(OCCCCCCC(=O)NO)cc23)c1`, the growth with EKVX NSCLC was 25%; with SN12C renal, 5.37% (active); in the assay with UO-31 renal, -16.8% (active); in the assay with TK-10 renal it was -48% (active); in the assay with ACHN renal, -30.1% (active); with CAKI-1 renal, -68.6% (active). Also, the growth with A498 renal was -86.3% (active); in the assay on CCRF-CEM leukemia it was 3.23% (active); with MOLT-4 leukemia it was -1.32% (active); in the assay with SR leukemia, 1.46% (active); with RPMI-8226 leukemia, -14.9% (active); with OVCAR-8 ovarian it was -21.5% (active). The growth in the assay with OVCAR-5 ovarian is -8.42% (active); in the assay on OVCAR-4 ovarian it was 6.28% (active); in the assay on SK-OV-3 ovarian, -58.2% (active); with IGROV1 ovarian, -41.3% (active); with OVCAR-3 ovarian, -19.9% (active); with NCI/ADR-RES ovarian, 14.4%.

As to `O=C(NC1CCNCC1)c1[nH]ncc1NC(=O)c1c(Cl)cccc1Cl`, the growth with EKVX NSCLC is 52.5%; with SN12C renal it was 12.7%; in the assay on UO-31 renal it was 70.6%; in the assay on TK-10 renal it was 25.8%; in the assay on ACHN renal, 66.5%; in the assay with CAKI-1 renal, 45.4%. For the same molecule, the growth in the assay with A498 renal was -25.3% (active); with CCRF-CEM leukemia it was 11.2%; in the assay with MOLT-4 leukemia it was 5.67% (active); with SR leukemia it was 2.12% (active); in the assay with RPMI-8226 leukemia, 1.32% (active); with OVCAR-8 ovarian it was 9% (active). For the same molecule, the growth in the assay on OVCAR-5 ovarian was 9.52% (active); in the assay with OVCAR-4 ovarian, 8.44% (active); in the assay with SK-OV-3 ovarian, 7.3% (active); in the assay with IGROV1 ovarian, 10.2%; in the assay with OVCAR-3 ovarian it was 4.35% (active); in the assay on NCI/ADR-RES ovarian, 85%.

Regarding `CC(=O)c1c(C)c2cnc(Nc3ccc(N4CCNCC4)cn3)nc2n(C2CCCC2)c1=O`, the growth in the assay on EKVX NSCLC was 58.8%; with SN12C renal, 37.1%; in the assay on UO-31 renal it was 20.2%; with TK-10 renal it was 32.4%; with ACHN renal it was 17.1%; with CAKI-1 renal, 26.3%. The growth in the assay on A498 renal is 31.7%; in the assay on CCRF-CEM leukemia it was 12.2%; in the assay on MOLT-4 leukemia, 11%; in the assay with SR leukemia it was -18.7% (active); in the assay with RPMI-8226 leukemia it was 28.2%; in the assay on OVCAR-8 ovarian, 52.3%. Besides, the growth in the assay on OVCAR-5 ovarian is 37.8%; in the assay on OVCAR-4 ovarian, 62%; in the assay on SK-OV-3 ovarian, 36.5%; in the assay on IGROV1 ovarian, 27.2%; with OVCAR-3 ovarian, 74.6%; in the assay on NCI/ADR-RES ovarian it was 72.4%.

In the case of `Cn1ncc(Cl)c1-c1cc(C(=O)N[C@H](CN)Cc2cccc(F)c2)sc1Cl`, the growth is 38.5% with EKVX NSCLC; 29.5% with SN12C renal; -10.1% (active) with UO-31 renal; 8.77% (active) with TK-10 renal; 18.7% in the assay with ACHN renal; 11% with CAKI-1 renal. Further, the growth is -61.2% (active) in the assay with A498 renal; 6.1% (active) in the assay on CCRF-CEM leukemia; -14.5% (active) with MOLT-4 leukemia; -29.6% (active) with SR leukemia; -10.3% (active) in the assay with RPMI-8226 leukemia; 15.5% with OVCAR-8 ovarian. For the same molecule, the growth is 35.3% in the assay on OVCAR-5 ovarian; 35.6% in the assay on OVCAR-4 ovarian; -12.8% (active) in the assay with SK-OV-3 ovarian; -21.5% (active) in the assay with IGROV1 ovarian; 31% with OVCAR-3 ovarian; 28.6% in the assay with NCI/ADR-RES ovarian.

These data come from PubChem BioAssay (NCI).
